# Experimental data: PubChem BioAssay AID2284378 (EPA ToxCast)
# Results filed as inconclusive are left out. Calls of active or inactive are those of the source. How the source made its calls: active means hit-call score of the fitted dose curve at least 0.9, where 1 is the maximum; inconclusive means response in the unintended direction; inactive means score below 0.9.
# Tested on: frog Retinoid X Receptor beta (RXRb), gene 394278
# Test: ATG_frRXRb_EcoTox2: Attagene TRANS-FACTORIAL EcoTox-2 HepG2 Assay for frog Retinoid X Receptor beta (RXRb)
# Protocol: ATG_EcoTox2 is a cell-based, multiplexed assay created by modifying the existing Attagene TRANS-FACTORIAL system to include a panel of nuclear receptors from some or all the following species: human (Homo sapiens), african clawed frog (Xenopus laevis), rainbow trout (Oncorhynchus mykiss), japanese medaka (Oryzias latipes), and zebrafish (Danio rerio). The ECOTOX2-FACTORIAL format uses HepG2, a human liver cell line, with measurements taken at 24 hours after chemical dosing in a 24-well plate. ATG_frRXRb_EcoTox2 is one of 29 assay components calculated in the ATG_EcoTox2 assay. It is designed to make measurements of mRNA induction, a form of inducible reporter, as detected with fluorescence intensity signals by Reverse transcription polymerase chain reaction (RT-PCR) and Capillary electrophoresis technology.The assay endpoint ATG_frRXRb_EcoTox2 was analyzed in the positive analysis fitting direction relative to DMSO as the negative control and baseline of activity. Using a type of inducible reporter, measures of mRNA for gain-of-signal activity can be used to understand the reporter gene at the transcription factor-level as they relate to the gene RXRb. Furthermore, this assay endpoint can be referred to as a primary readout, because this assay has produced multiple assay endpoints where this one serves a reporter gene function. To generalize the intended target to other relatable targets, this assay endpoint is annotated to the nuclear receptor intended target family, where the subfamily is non-steroidal.
# Human liver HepG2 cells are transiently transfected with multiple reporter transcription units (MRTUs) in 6-well plates using FuGene 6 reagent (Roche; 3 ml FuGene/1 mg DNA). The MRTU constructs are regulated by a cis-regulating element (promoter). Each RTU expresses a GAL4-UAS that regulates the transcription of a nearby target reporter gene sequence. A major difference between the CIS and TRANS system is that in CIS activities of endogenous TFs are measured, whereas the TRANS assay evaluates changes in activities of exogenous, chimeric NR-Gal4 proteins. […] At the end of 24 hour incubation, total RNA was isolated using TriZol reagent (Invitrogen). The isolated RNA is then reverse-transcribed using oligo(dT) primer and Mo-MLV reverse transcriptase (Invitrogen) with DNAse I (Ambion) treatment for 30 min. The one-tenth of the produced cDNA was amplified by PCR using Taq DNA polymerase (Invitrogen) and two reporter sequence-specific primers. The PCR products were fluorescently labeled by primer extension with 6-arboxyfluorescein (6-FAM) 5'-labeled reporter sequence-specific primer (2 min at 95 C, 20 s at 68 C and 10 min at 72 C) and these products were digested with 5U of HpaI (New England Biolabs) for 2h at 37 C. The fragments were purified using Qiaquick PCR columns (Qiagen), analyzed on an ABI 3130xL genetic analyzer (Applied Biosystems) with peak positions identified by using a set of X-rhodamine (ROX)-labeled MapMarker1000 molecular weight standards (BioVentures). The raw capillary electrophoresis data was processed using Attagraph software (Attagene).
SMILES,AC50,outcome
C=C(c1ccc(C(=O)O)cc1)c1cc2c(cc1C)C(C)(C)CCC2(C)C,0.00172 µM (active),–
CC(C)OC(=O)C(C)(C)Oc1ccc(C(=O)c2ccc(Cl)cc2)cc1,–,inactive
Cc1cccc(Nc2cc(Cl)nc(SCC(=O)O)n2)c1C,23.8 µM (active),–
C[C@@H]1C[C@H]2[C@@H]3CCC4=CC(=O)C=C[C@]4(C)[C@@]3(F)[C@@H](O)C[C@]2(C)[C@@]1(O)C(=O)COP(=O)(O)O,–,inactive
CC(c1cc2ccccc2s1)N(O)C(N)=O (centres undefined),–,inactive
CN(CCOc1ccc(CC2SC(=O)NC2=O)cc1)c1ccccn1 (centres undefined),–,inactive
Cc1ccc(C)c(OCCCC(C)(C)C(=O)O)c1,–,inactive
CC(C)(Oc1ccc(Cl)cc1)C(=O)O,–,inactive
C[C@]12C=CC(=O)C=C1CC[C@@H]1[C@@H]2C(=O)C[C@@]2(C)[C@H]1CC[C@]2(O)C(=O)CO,–,inactive
